Results: the supplement of paper PMC8866396
± gives the standard deviation of the averaged measurements.

What was measured:
IL-6-GFP PC-9GR = assay: cell viability (CCK-8 OD) relative to DMSO control (fraction of control); higher = more viable cells; details: compound concentration: 10 uM; treatment time: 48 h
Summary of the method: (§1)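 PC-9 and PC-9GR lung cancer cells overexpressing IL-6-GFP from a lentiviral construct were plated at 3000 cells/well in 96-well plates. Each compound from a purchased 510-compound library was added at a final 10 μM for 48 h, with a parallel plate set used for GFP imaging. Viability was measured by CCK-8 absorbance and expressed as each well's optical density divided by the vehicle (DMSO) control well, from two independent replicates.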

IL-6-GFP PC-9 = assay: as above; details: compound concentration: 10 uM; treatment time: 48 h
Summary of the method: as §1

| Structure (SMILES) | cell viability (IL-6-GFP PC-9GR) | cell viability (IL-6-GFP PC-9) |
| --- | --- | --- |
| COC(c1ccccc1)(c1ccccc1)C(Oc1nc(C)cc(C)n1)C(=O)O (configuration not stated) [Ambrisentan] | 1.22 ± 0.077 | 1.25 ± 0.37 |
| CN(C)C/C=C/C(=O)Nc1cc2c(Nc3ccc(F)c(Cl)c3)ncnc2cc1OC1CCOC1 (configuration not stated) [Afatinib (BIBW2992)] | 0.542 ± 0.058 | 0.294 ± 0.038 |
| NC(=O)NO [Hydroxyurea] | 1.32 ± 0.077 | 0.839 ± 0.1 |
| CS(=O)(=O)O.Cc1ccc(NC(=O)c2ccc(CN3CCN(C)CC3)cc2)cc1Nc1nccc(-c2cccnc2)n1 [Imatinib Mesylate (STI571)] | 1.26 ± 0.07 | 1.1 ± 0.1 |
| CCC(c1ccc(O)cc1)C(CC)c1ccc(O)cc1 (configuration not stated) [Hexestrol] | 1.28 ± 0.31 | 1.16 ± 0.15 |
| COc1cc2c(Oc3ccc4[nH]c(C)cc4c3F)ccnc2cc1OCC1(N)CC1.Cl.Cl [Anlotinib (AL3818) dihydrochloride] | 0.463 ± 0.024 | 0.575 ± 0.056 |
| NC1CCCCC1N.O=C([O-])C(=O)[O-].[Pt+2] (configuration not stated) [Oxaliplatin] | 0.678 ± 0.016 | 1.2 ± 0.099 |
| CC1CCC2(C(=O)OC3OC(COC4OC(CO)C(OC5OC(C)C(O)C(O)C5O)C(O)C4O)C(O)C(O)C3O)CCC3(C)C(=CCC4C5(C)CC(O)C(O)C(C)(CO)C5CCC43C)C2C1C (configuration not stated) [Asiaticoside] | 1.06 ± 0.2 | 1.17 ± 0.021 |
| CCC(C)C(=O)OC1CC(C)C=C2C=CC(C)C(CCC3CC(O)CC(=O)O3)C21 (configuration not stated) [Lovastatin] | 1.23 ± 0.028 | 0.619 ± 0.019 |
| CC(OCC1(c2ccccc2)CCC2(CCC(=O)N2)CN1)c1cc(C(F)(F)F)cc(C(F)(F)F)c1 (configuration not stated) [Rolapitant] | 0.76 ± 0.035 | 0.853 ± 0.26 |
| Cc1cnc(Nc2ccc(OCCN3CCCC3)cc2)nc1Nc1cccc(S(=O)(=O)NC(C)(C)C)c1 | 0.186 ± 0.081 | 0.3 ± 0.12 |
| CC1CC2C3CCC4=CC(=O)C=CC4(C)C3(F)C(O)CC2(C)C1(O)C(=O)COP(=O)([O-])[O-].[Na+].[Na+] (configuration not stated) [Dexamethasone Sodium Phosphate] | 1.22 ± 0.16 | 0.831 ± 0.039 |
| CCC1(O)CC2CN(CCc3c([nH]c4ccccc34)C(C(=O)OC)(c3cc4c(cc3OC)N(C=O)C3C(O)(C(=O)OC)C(OC(C)=O)C5(CC)C=CCN6CCC43C65)C2)C1 (configuration not stated) [Vincristine] | 0.556 ± 0.22 | 0.631 ± 0.041 |
| Cl.Cl.Cl.Cl.Cl.Cl.Cl.Cl.c1cc(CN2CCCNCCNCCCNCC2)ccc1CN1CCCNCCNCCCNCC1 [Plerixafor 8HCl (AMD3100 8HCl)] | 1.04 ± 0.12 | 1.13 ± 0.1 |
| Nc1ccn(C2OC(CO)C(O)C2O)c(=O)n1 (configuration not stated) [Cytarabine] | 0.816 ± 0.077 | 0.7893 ± 0.0033 |
| CN1CCN(C(c2ccccc2)c2ccccc2)CC1.Cl.Cl [Cyclizine 2HCl] | 1.06 ± 0.31 | 0.972 ± 0.038 |
| CC(=O)OC1(C(C)=O)CCC2C3C=C(Cl)C4=CC(=O)C5CC5C4(C)C3CCC21C (configuration not stated) [Cyproterone Acetate] | 1.13 ± 0.092 | 1.2 ± 0.092 |
| COc1ccc(S(=O)(=O)N(C(C)=O)c2ccccc2/C=C/c2cc[n+]([O-])cc2)cc1 | 0.674 ± 0.091 | 0.753 ± 0.018 |
| CC12CCC(CC1)C(C)(C)O2 [Eucalyptol] | 1.29 ± 0.37 | 1.33 ± 0.048 |
| CC[N+](CC)(CC)CCOc1cccc(OCC[N+](CC)(CC)CC)c1OCC[N+](CC)(CC)CC.[I-].[I-].[I-] [Gallamine Triethiodide] | 1.34 ± 0.31 | 1.202 ± 0.0034 |
| CC1(C(=O)O)CCC2(C)CCC3(C)C(=CC(=O)C4C5(C)CCC(OC6OC(C(=O)O)C(O)C(O)C6OC6OC(C(=O)O)C(O)C(O)C6O)C(C)(C)C5CCC43C)C2C1 (configuration not stated) [Glycyrrhizin (Glycyrrhizic Acid)] | 1.47 ± 0.11 | 1.29 ± 0.022 |
| Nc1nc(=S)c2[nH]cnc2[nH]1 [Thioguanine] | 1.37 ± 0.42 | 1.2 ± 0.061 |
| COc1cc(-c2coc3cc4c(c(OC)c3c2=O)OCO4)cc(OC)c1OC [Irisflorentin] | 0.826 ± 0.2 | 1.04 ± 0.12 |

| Structure (SMILES) | cell viability (IL-6-GFP PC-9GR) | cell viability (IL-6-GFP PC-9) |
| --- | --- | --- |
| Clc1ccc(C(c2ccccc2Cl)C(Cl)Cl)cc1 (configuration not stated) [Mitotane] | 1.2 ± 0.1 | 0.958 ± 0.05 |
| COc1c(-c2ccc3cc(NS(C)(=O)=O)ccc3c2)cc(-n2ccc(=O)[nH]c2=O)cc1C(C)(C)C [Dasabuvir(ABT-333)] | 0.7838 ± 0.0059 | 0.9253 ± 0.0086 |
| CC1(C)OC2CC3C4CCC5=CC(=O)C=CC5(C)C4C(O)CC3(C)C2(C(=O)CO)O1 (configuration not stated) [Desonide] | 0.804 ± 0.24 | 0.683 ± 0.22 |
| CC(C)(C)c1nc(-c2cccc(NS(=O)(=O)c3c(F)cccc3F)c2F)c(-c2ccnc(N)n2)s1 | 1.14 ± 0.12 | 0.77 ± 0.035 |
| CC(C(=O)O)c1ccc(C(=O)c2cccs2)cc1 (configuration not stated) [Suprofen] | 1.53 ± 0.58 | 1.13 ± 0.022 |
| Cl.Clc1ccc(CCCOCCCN2CCCCC2)cc1 [Pitolisant hydrochloride] | 0.916 ± 0.11 | 1.13 ± 0.28 |
| CC(=O)Oc1ccccc1C(=O)O [Aspirin] | 1.05 ± 0.027 | 1.23 ± 0.12 |
| O=C(c1ccc(OCCN2CCCCC2)cc1)c1c(-c2ccc(O)cc2)sc2cc(O)ccc12 [Raloxifene] | 0.849 ± 0.1 | 1.08 ± 0.11 |
| C=C1c2cccc(O)c2C(=O)C2=C(O)C3(O)C(=O)C(C(N)=O)=C(O)C(N(C)C)C3C(O)C12.Cl (configuration not stated) [Methacycline HCl] | 0.894 ± 0.32 | 1 ± 0.072 |
| Cc1ccc(-c2cc(C(F)(F)F)nn2-c2ccc(S(N)(=O)=O)cc2)cc1 [Celecoxib] | 1.13 ± 0.057 | 1.09 ± 0.051 |
| Cc1nccn1CC1CCc2c(c3ccccc3n2C)C1=O.Cl (configuration not stated) [Ondansetron HCl] | 1.24 ± 0.19 | 1.18 ± 0.093 |
| CCN1CCN(Cc2ccc(Nc3ncc(F)c(-c4cc(F)c5nc(C)n(C(C)C)c5c4)n3)nc2)CC1 [Abemaciclib] | 0.668 ± 0.14 | 0.746 ± 0.094 |
| OCC1OC(c2ccc(F)c(Cc3cc4ccccc4s3)c2)C(O)C(O)C1O (configuration not stated) [Ipragliflozin (ASP1941)] | 0.779 ± 0.068 | 1.06 ± 0.12 |
| COC1=C(OC)C(=O)C(CCCCCCCCCCO)=C(C)C1=O [Idebenone] | 1.12 ± 0.088 | 0.816 ± 0.0099 |
| COc1cc2c3cc1Oc1c(OC)c(OC)cc4c1C(Cc1ccc(O)c(c1)Oc1ccc(cc1)CC3N(C)CC2)N(C)CC4 (configuration not stated) [Berbamine] | 0.891 ± 0.25 | 1.08 ± 0.14 |
| CN1C(C(=O)Nc2ccccn2)=C(O)c2ccccc2S1(=O)=O [Piroxicam] | 1.21 ± 0.047 | 1.09 ± 0.12 |
| O=S(=O)([O-])CCS.[Na+] [Mesna] | 1.23 ± 0.2 | 0.95 ± 0.07 |
| O=C(O)COc1nn(Cc2ccccc2)c2ccccc12 [Bendazac] | 1.85 ± 0.092 | 1.14 ± 0.11 |
| Cc1cnc(NC(=O)C2=C(O)c3ccccc3S(=O)(=O)N2C)s1 [Meloxicam] | 1.2096 ± 0.0007 | 1.4 ± 0.41 |
| Cc1cnc(C(=O)NC2CCCCC/C=C\C3CC3(C(=O)NS(=O)(=O)C3CC3)NC(=O)C3CC(Oc4nc5ccccc5c5ccccc45)CN3C2=O)cn1 (configuration not stated) [Paritaprevir (ABT-450)] | 0.779 ± 0.2 | 0.874 ± 0.28 |
| CC(=O)OC1(C(C)=O)CCC2C3CC(C)C4=CC(=O)C=CC4(C)C3(F)C(O)CC21C (configuration not stated) [Fluorometholone Acetate] | 0.701 ± 0.05 | 0.947 ± 0.087 |
| Cn1cnc2c(F)c(Nc3ccc(Br)cc3F)c(C(=O)NOCCO)cc21 | 0.812 ± 0.043 | 1.2 ± 0.19 |
| CC(C(=O)O)c1ccc2c(c1)[nH]c1ccc(Cl)cc12 (configuration not stated) [Carprofen] | 1.16 ± 0.41 | 0.265 ± 0.35 |
